NPR1 antag – blocks ANP-stimulated signaling of human Npr1 receptor; P16066; HEK293 hNpr1 GloSensor cGMP, ANP-stimulated luminescence; Potency, µM (highest dose often 46.3 µM), usual class: inhibitors; 76,000 tested, 1.6% active; AID 1347048; calls by dose curve; also: nearly all actives have a fitted effect of over 60% in size
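HEK293 cells stably expressing human Npr1 and cGMP GloSensor pGS-40F, loaded 2 h with 2% GloSensor reagent, given compound 30 min at room temperature. Luminescence read before and 20 min after 0.1 nM hNppA.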
HEK293 tox – kills HEK 293 cells. HEK 293 viability, ATP luminescence (CellTiter-Glo), 48-72 h. Potency, µM (highest dose often 115 µM), usual class: inhibitors. 94,000 tested, 6.6% active; also: nearly all actives have a fitted effect of over 60% in size
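250 HEK 293 cells/well; compound by pintool; incubated 48 or 72 hr at 37 degree Celsius; CellTiter-Glo added, 10 min RT, luminescence imaged.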
3T3 cytotox – NIH 3T3 cell cytotoxicity; NIH 3T3 viability, CellTiter-Glo ATP luminescence, 48-72 h; Potency, µM (series often up to 96.7 µM), usual class: inhibitors; 94,000 tested, 4.3% active; AID 1345082; also: nearly all actives have a fitted effect of over 55% in size
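Cells were seeded at 400 per well, treated with pin-transferred compound, and kept 48 or 72 hr at 37 °C before CellTiter-Glo addition and luminescence imaging of cellular ATP.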
FLuc inh – blocks purified firefly luciferase enzyme activity | purified P. pyralis luciferase, luminescence, biochemical | 76,000 tested, 2.5% active | Potency, µM (doses to about 115 µM), usual class: inhibitors | P08659; also: nearly all actives have a fitted effect of over 65% in size
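Cell-free enzyme assay, 10nM P. pyralis luciferase, luciferin and ATP each at 10uM. Inhibition profiled over a 6-point titration, read as luminescence.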
Numbers stand for hits; i = inactive; ? = inconclusive; nt = no result given. An excerpt weighted towards active compounds, which were near 11% of everything screened. Unless noted, calls follow the shape of the dose curve; as a rule, active = well fitted curve in the direction sought with a large enough effect; inconclusive = small, poorly fitted or top-dose-only effect, or another doubt; inactive = no such curve, though single readings can be large; an effect the other way counts as inactive or inconclusive.

SMILES	NPR1 antag	HEK293 tox	3T3 cytotox	FLuc inh
CN1CCN(CCNC(=O)c2cc(-c3ccccc3)cn2C)CC1	i	i	i	i
COCC1CN(C(=O)c2ccc(Cc3c(C)noc3C)o2)CC12CCNCC2 (centres undefined)	i	i	i	i
COCc1ccc2c(c1)c(OC(C)(C)C(=O)NCC[S+](C)(=O)[O-])nn2Cc1cccnc1	i	i	?	i
Cn1ccc(C(=O)N2CCC3(CC2)OC(=O)N(Cc2ccccc2F)C3(C)c2ccccc2)n1 (centres undefined)	i	i	?	i
CCOc1ccccc1CN1CCCCCCNC(=O)[C@@H]2CCC[C@@H]21	i	?	?	i
O=C(Cc1ccc(F)cc1)NC1CCCN(c2ccnc3ccnn23)C1 (centres undefined)	nt	i	i	nt
O=C(NCc1ccccc1F)c1ccc2oc(-c3ccncc3)nc2c1	nt	?	i	nt
CC1Oc2ccc(NC(=O)c3cccs3)cc2CN(Cc2ccccc2)C1=O (centres undefined)	i	25µM	?	i
Cc1ccc(CN2CCC3(CCC3N3CCOCC3)CC2)cc1C (centres undefined)	nt	i	i	nt
O=C(Nc1ccc2c(N3CCCCC3)ncnc2c1)c1ccsc1	i	?	?	?
COc1ccc(-c2nnc(C[C@@H]3C[C@@H](C(C)C)[C@H](CN4CCN(C)CC4)C=C3C)o2)cc1	i	31.6µM	39.8µM	i
COc1ccc(NC(=O)Nc2cccc(-c3ccc(N4CCC(C)CC4)nn3)c2)cc1OC	3.16µM	?	?	0.1µM
CCOC(=O)C1CCCN(C(=O)c2ccc3nc(-c4ccncc4)oc3c2)C1 (centres undefined)	nt	45µM	?	nt
COc1ccccc1CCC(=O)N1CCC(Cc2nc(-c3ccc(F)cc3)no2)CC1	?	?	?	i
Cc1noc(C)c1CC(=O)NC1CCCc2c1[nH]c1ccc(F)cc21 (centres undefined)	i	?	?	i
Fc1ccc(CN2CC[C@H](c3nnc(Cc4ccccc4)o3)C2)cc1F	i	?	?	i
Cc1ccccc1-c1noc(CNCc2nc3ccc(Cl)cc3[nH]2)n1	i	79µM	?	i
Cc1noc(C)c1-c1cc(-c2cccc(F)c2)cn2cncc12	i	?	45µM	i
COc1ccc(C(=O)NC2CCCc3c2[nH]c2ccccc32)cc1OC (centres undefined)	i	45µM	?	i
COc1cccc(C(=O)NC[C@@H]2CC[C@H]3C[C@@H]2C3(C)C)c1	i	89µM	?	i
CC(=O)NC1(C)CCN(Cc2ccccc2-c2ccccc2Oc2ccccc2)C1 (centres undefined)	i	?	79µM	i
CC1=C[C@@H](CNCCN(C)C)[C@H](C(C)C)C[C@H]1Cc1nnc(C)o1	i	i	i	i
Cc1nnc2ccc(N3CCC(N[S+](=O)([O-])c4cccs4)CC3)nn12	nt	i	?	nt
CCO[C@H]1CN(C(=O)CCc2nc3c(C)c(C)ccc3[nH]2)C[C@@H]1O	i	i	i	i
Cc1ccc2c(C)c(C(=O)N(C)Cc3noc4c3CCCC4)oc2c1	i	44.7µM	?	i
SMILES	NPR1 antag	HEK293 tox	3T3 cytotox	FLuc inh
O=C(c1ccc(-c2cncnc2)cc1)N1CCC(N[S+](=O)([O-])c2ccccc2)CC1	nt	i	i	nt
CC(C)c1ccc(S(=O)(=O)N2CCCC2c2nncn2C2CCCC2)cc1 (centres undefined)	nt	i	i	nt
O=C(NCc1ccccc1)c1ccccc1OC1CN(Cc2cccc(C(F)(F)F)c2)C1	nt	25µM	13µM	nt
CC(C)CC(=O)N1CCCC(c2noc(COc3ccccc3F)n2)C1 (centres undefined)	i	?	?	i
O=C1COc2ccc(OCc3cncs3)nc2CN1Cc1ccc(F)cc1	i	112µM	?	i
Cc1ccccc1C(=O)N(C)Cc1ccc(F)cc1	i	i	i	i
O=C(NCCc1ccccc1F)c1ccc2nc(-c3cccnc3Cl)oc2c1	nt	39.8µM	i	nt
COc1ccc(C(=O)N2CCC3(CC2)NC(=O)N(c2ccccc2)N3)cc1F	i	i	i	i
O=C(COc1ccccc1)N1CCCCCC1c1nnc(-c2ccccc2)o1 (centres undefined)	nt	i	i	nt
Cc1ccc([S+](=O)([O-])NC2CCCN(Cc3cccc(-c4ccc(C)c(Cl)c4)c3)C2)cc1 (centres undefined)	nt	28µM	?	nt
OC(c1cccc(C(F)(F)F)c1)c1nc(Nc2ccccc2)n[nH]1 (centres undefined)	i	89.1µM	?	i
COc1cccc(-c2cccc(C(=O)N3CCN([S+](=O)([O-])c4c(C)noc4C)CC3)c2)c1	nt	?	i	nt
O=c1cc(N2CCOCC2)oc2c(NCC3CCOCC3)nccc12	i	i	28µM	i
CCCCCNC(=O)CC(c1cccc(OC)c1OC)c1c[nH]c2c(CC)cccc12 (centres undefined)	i	44.7µM	?	i
CC1Oc2ccc(NC(=O)c3ccc(F)cc3F)cc2CN(Cc2ccccc2Cl)C1=O (centres undefined)	i	50µM	?	i
O=C1CC2(CCN(Cc3ccsc3)CC2)Oc2ccccc2N1c1ccccc1	i	?	?	i
O=C1c2cnc(-c3cc4ccccc4o3)nc2OCCN1c1ccccc1	0.282µM	i	i	0.01µM
COc1ccc(Nc2cnc3ccc(-c4ccccc4)nn23)cn1	i	44.7µM	39.8µM	?
O=C1CC2(CCN(C(=O)C3CCN(C(=O)C4CC4)CC3)CC2)Oc2ccccc2N1	nt	i	i	nt
O=C(NCc1nnc2c(-c3nc(C4CC4)no3)cccn12)c1nccc2ccccc12	i	?	45µM	i
Fc1ccccc1-c1cc2c(cn1)CN(Cc1cccnc1)CCN2	i	?	i	32µM
CCOc1ccccc1C(=O)N1CCC2(CC1)NC(=O)N(c1ccccc1)N2	i	?	?	i
CCOC(=O)C1CCCN(C(=O)CC(c2ccc3c(c2)OCO3)c2cn(CC)c3ccccc23)C1 (centres undefined)	i	?	40µM	i
COC(=O)c1cn([C@H]2CO[C@H]3[C@@H]2OC[C@@H]3NC(=O)C2CC2)nn1	i	i	i	i
Cc1nn(-c2ccc(C(C)(C)C)cc2)c(C)c1[C@@H]1C=C[C@@H](NC(=O)CC(C)(C)CC(=O)O)C1	i	i	?	?
CC(C)NC(=O)c1cnc2c(c1)N(C(=O)Cc1ccc(C(C)C)cc1)CCC2	i	?	?	i
Cn1cc(-c2ccccc2)c2nc(COc3ccc(Cl)cc3)cn2c1=O	i	?	50µM	i
O=C(C1CC1)N1CCc2nc(-c3ccccc3)nc(-c3ccc(Cl)cc3)c2C1	i	i	i	i
COc1cc(OC)c(OC)cc1CN1CCc2nc(N3CCOCC3)[nH]c(=O)c2CC1	nt	i	i	nt
